Source: ChEMBL document CHEMBL4513216, “Probing the Open Global Health Chemical Diversity Library for Multistage-Active Starting Points for Next-Generation Antimalarials” (ACS Infect Dis, 2020)
Hit rate of the full screen: of about 69,000 compounds, about 8,600 (12%) showed an effect of 50% or more. Many of the other results were omitted from the sample, so strong results are more common in it than they were.

tested on: Plasmodium berghei; test: Screen against P. berghei liver stage (PbLuc), transformed with Luciferase, at 10uM; assay type: functional, HepG2; settings: tested at 10 uM

Question: Which INHIBITION does the source give for `CCC(C)[C@H](N)c1nnc(SCC(=O)Nc2cc(C)ccc2C)o1` (some centres undefined) here?
Answer: The INHIBITION was 22.2%.

Question: Which INHIBITION does the source give for `CC(C)Cc1noc(CN(C)c2ncccn2)n1` here?
Answer: The INHIBITION was -33.3%.

Question: With `Cc1ccc(C(N)c2cccc(S(C)(=O)=O)c2)cc1` (centres undefined) as the compound, how does the INHIBITION read?
Answer: Its INHIBITION is 38.7%.

Question: With `Cc1ccc(OCc2occc2C(=O)N2CCOC(C(=O)O)C2)cc1` (centres undefined) as the compound, how does the INHIBITION read?
Answer: The INHIBITION was -0.71%.

Question: `O=C(C1CCC1)N1C[C@@H]2CN(c3ccccc3)C(=O)[C@@H]2C1` was tested. Which INHIBITION did it give?
Answer: Its INHIBITION is 46.9%.

Question: `O=C(Nc1cc(C(F)(F)F)c[nH]c1=O)C1CCNCC1` was tested. Which INHIBITION did it give?
Answer: The INHIBITION was 11.9%.

Question: For `CCN(C)Cc1n[nH]c(=O)n1-c1ccc(C)c(C)c1`, which INHIBITION is on record?
Answer: Its INHIBITION is 46.7%.

Question: `CN1CCCN(C[C@@H]2CN(c3nc(C(N)=O)cs3)C[C@@H]2CO)CC1` was tested. Which INHIBITION did it give?
Answer: The INHIBITION was 20.3%.

Question: How did the INHIBITION turn out when `COc1ccc(COCC(O)CNC(=O)Cc2ccc(C)cc2)cc1` (centres undefined) was run?
Answer: Its INHIBITION is 11.2%.

Question: How did the INHIBITION turn out when `COc1ccnc(CN2CCCC(CCc3ccccc3)C2)c1OC` (centres undefined) was run?
Answer: The INHIBITION was 75.7%.

Question: With `Cc1ccc2nc(-c3cnc(N)nc3)cc(C(=O)N(C)C)c2c1` as the compound, how does the INHIBITION read?
Answer: Its INHIBITION is 13.5%.

Question: How did the INHIBITION turn out when `Cc1nc(C2CCCN2Cc2ccn(C)c(=O)c2)no1` (centres undefined) was run?
Answer: Its INHIBITION is 5.7%.

Question: Which INHIBITION does the source give for `CCc1nc(CN2CCCN(C(=O)Cc3cccs3)CC2)cs1` here?
Answer: Its INHIBITION is 55.1%.

Question: Which INHIBITION does the source give for `CN(C)CC1CSCCCN1C(=O)c1ccsc1` (centres undefined) here?
Answer: The INHIBITION was -26.3%.

Question: `COc1ccccc1CN1C[C@@H]2CN(Cc3cccnc3)CCO[C@@H]2C1` was tested. Which INHIBITION did it give?
Answer: Its INHIBITION is 20.1%.

Question: For `Cc1ncc(C(=O)NCCNc2ccncc2)s1`, which INHIBITION is on record?
Answer: Its INHIBITION is -21.3%.

Question: `Cc1nnc2n1CCN(C(=O)CN1C(=O)CCCc3ccccc31)C2` was tested. Which INHIBITION did it give?
Answer: The INHIBITION was 2.82%.

Question: Which INHIBITION does the source give for `CN1CCNC(=O)C12CCN(C(=O)c1ccc3[nH]c(=O)[nH]c3c1)CC2` here?
Answer: The INHIBITION was 38.2%.

Question: How did the INHIBITION turn out when `O=C1CC[C@H]2[C@H](CCN2C(=O)N2CCCC2)N1Cc1ccncc1` was run?
Answer: Its INHIBITION is 41.2%.

Question: Which INHIBITION does the source give for `COc1ccc(COCC(=O)N2CCCC(n3cncn3)C2)cc1` (centres undefined) here?
Answer: The INHIBITION was -9.76%.

Question: With `Cn1ncc(N2CCOC(CCNC(=O)N3CCCCC3)C2)cc1=O` (centres undefined) as the compound, how does the INHIBITION read?
Answer: Its INHIBITION is 47.4%.

Question: Which INHIBITION does the source give for `CSc1ccsc1C(=O)N1CCN(CC(C)(C)O)CC1` here?
Answer: Its INHIBITION is 25.3%.

Question: Which INHIBITION does the source give for `Cc1nc2c(cc1C(=O)O)CCN(Cc1ccsc1)CC2` here?
Answer: The INHIBITION was 20.4%.

Question: For `COc1ccc(COCC(O)CNC(=O)c2ccc(C)c(F)c2)cc1` (centres undefined), which INHIBITION is on record?
Answer: Its INHIBITION is 52.3%.

Question: `O=C(c1cccs1)N1CCC[C@]2(C[C@@H](OCc3ccncc3)CO2)C1` was tested. Which INHIBITION did it give?
Answer: Its INHIBITION is -41%.

Question: Which INHIBITION does the source give for `N#Cc1cc2c(nc1O)CCCCC2` here?
Answer: Its INHIBITION is 23.4%.

Question: For `Cc1noc(CN(Cc2cccc(C#N)c2)Cc2ccco2)n1`, which INHIBITION is on record?
Answer: Its INHIBITION is -9.82%.

Question: With `CCS(=O)(=O)N1CCC(NC(=O)c2cc3ccccc3cc2O)CC1` as the compound, how does the INHIBITION read?
Answer: The INHIBITION was 80.55%.

Question: For `Cn1ccnc1CN(CCCO)CC(F)(F)F`, which INHIBITION is on record?
Answer: Its INHIBITION is 54.8%.

Question: How did the INHIBITION turn out when `COCCN1CCc2cc(C(=O)N(C)C)c(NC(C)C)nc2CC1` was run?
Answer: Its INHIBITION is 18.1%.

Question: For `CCS(=O)(=O)N1CCCn2nnc(Cn3cccc3)c2C1`, which INHIBITION is on record?
Answer: The INHIBITION was 36.5%.

Question: Which INHIBITION does the source give for `Fc1cccc(CNc2cncc(-n3cccn3)n2)c1` here?
Answer: The INHIBITION was 50.1%.

Question: How did the INHIBITION turn out when `CS(=O)(=O)Cc1nc(CN2CCOc3ccccc3C2)cs1` was run?
Answer: Its INHIBITION is 7.31%.

Question: How did the INHIBITION turn out when `CCc1cc(N2CCCC(CC)(C(=O)O)C2)nc(N2CCOCC2)n1` (centres undefined) was run?
Answer: Its INHIBITION is 39.6%.

Question: Which INHIBITION does the source give for `NC(=O)NC(=O)CNC1(c2ccc(Cl)cc2)CCC1` here?
Answer: Its INHIBITION is -24.2%.

Question: `COc1cccc(C2CC(=O)Nc3nc(N4CCCCC4)sc32)c1OC` (centres undefined) was tested. Which INHIBITION did it give?
Answer: The INHIBITION was 19.3%.

Question: Which INHIBITION does the source give for `CCn1ncc2c1C(COC)N(C(=O)CCc1ccccc1)CC2` (centres undefined) here?
Answer: The INHIBITION was 43%.

Question: For `Cc1cnc(CNCc2cn(CCN3CCSCC3)nc2C)cn1`, which INHIBITION is on record?
Answer: Its INHIBITION is 4.68%.

Question: For `COc1ccc(S(=O)(=O)NCc2cccnc2N(C)C)cc1`, which INHIBITION is on record?
Answer: Its INHIBITION is 21.5%.

Question: `CN(C)c1nccc(C2CCCN2S(=O)(=O)c2cn(C)cn2)n1` (centres undefined) was tested. Which INHIBITION did it give?
Answer: The INHIBITION was 12.3%.

Question: With `Cc1cc(C)c(CNCC(O)c2ccc(F)c(F)c2)c(C)c1` (centres undefined) as the compound, how does the INHIBITION read?
Answer: Its INHIBITION is -20.3%.

Question: Which INHIBITION does the source give for `Cc1cnc(-c2nc(C3CCN(Cc4ccccc4Cl)CC3)no2)cn1` here?
Answer: Its INHIBITION is 32.35%.

Question: With `O=S(=O)(Cc1ccccc1)NCC1CCCN(Cc2cccs2)C1` (centres undefined) as the compound, how does the INHIBITION read?
Answer: Its INHIBITION is 48.1%.

Question: `Cn1cc(S(=O)(=O)NCc2ccc(F)cc2)cn1` was tested. Which INHIBITION did it give?
Answer: Its INHIBITION is 24.175%.

Question: `Cc1noc(CNC(=O)CN(C)c2nc3c(C)ccc(C)c3s2)n1` was tested. Which INHIBITION did it give?
Answer: The INHIBITION was 57.8%.

Question: `O=C(O)CSc1nccc(-c2ccc3c(c2)OCO3)n1` was tested. Which INHIBITION did it give?
Answer: The INHIBITION was 8.51%.

Question: For `O=C(c1scc2c1OCCO2)N1CCOC(CCc2ccccc2)C1` (centres undefined), which INHIBITION is on record?
Answer: The INHIBITION was 75%.

Question: How did the INHIBITION turn out when `CCN1CC2(CC1=O)CN(C(=O)NC(C)C)CCN(S(C)(=O)=O)C2` (centres undefined) was run?
Answer: Its INHIBITION is 21.6%.

Question: Which INHIBITION does the source give for `O=C(CN1CCCS1(=O)=O)Nc1cccc(COC2CCCCC2)c1` here?
Answer: Its INHIBITION is 55.5%.

Question: For `CCCc1cc(N2CCC(NCC3(O)CCCCC3)CC2)nc(C)n1`, which INHIBITION is on record?
Answer: The INHIBITION was 6.69%.

Question: For `COCCCN1Cc2cccc(NC(=O)c3ccccc3C)c2C1`, which INHIBITION is on record?
Answer: The INHIBITION was 40.6%.

Question: `CCn1cc(CN2CCCC2c2nc(C(C)C)no2)cc1C#N` (centres undefined) was tested. Which INHIBITION did it give?
Answer: The INHIBITION was 25.8%.

Question: For `Cc1ccc(C(=O)N2CC[C@@H]3CN(C4CCOCC4)CCO[C@@H]3C2)o1`, which INHIBITION is on record?
Answer: The INHIBITION was 22.2%.

Question: `CC(=O)c1ccc(N2CCC3(CCC(=O)N(C4CC4)C3)CC2)nc1` was tested. Which INHIBITION did it give?
Answer: Its INHIBITION is -25.7%.

Question: `Cc1ccc(CN2CC[C@H]3C[C@@H](c4nc(C5CC5)cs4)O[C@@H]3C2)o1` was tested. Which INHIBITION did it give?
Answer: Its INHIBITION is 63.5%.

Question: How did the INHIBITION turn out when `COCCN1CCN(Cc2c(C3CCNCC3)[nH]c3ncccc23)CC1` was run?
Answer: Its INHIBITION is -12.9%.

Question: `Cn1ccnc1-c1cnn(CC(=O)Nc2ccnn2C)c1` was tested. Which INHIBITION did it give?
Answer: Its INHIBITION is 62.4%.

Question: With `CCS(=O)(=O)N1Cc2nnn(C)c2C(COCCN(C)C)C1` (centres undefined) as the compound, how does the INHIBITION read?
Answer: The INHIBITION was 48.2%.

Question: How did the INHIBITION turn out when `O=C(O)c1cc(S(=O)(=O)Nc2cc(Cl)ccc2F)cc2c1OCCO2` was run?
Answer: Its INHIBITION is 27.6%.

Question: For `N#Cc1ccc(CN2CCCC2Cn2cccn2)c(F)c1` (centres undefined), which INHIBITION is on record?
Answer: The INHIBITION was 25.6%.

Question: For `Cc1ncccc1CNCC1CCN(CCO)CC1`, which INHIBITION is on record?
Answer: Its INHIBITION is -64.9%.

Question: With `Cc1nc(C)n(CC2CCCN2Cc2cn3ccccc3n2)n1` (centres undefined) as the compound, how does the INHIBITION read?
Answer: The INHIBITION was -17.6%.

Question: `O=C(C1CCOC1)N1C[C@H]2CN(Cc3nccs3)C[C@H]2C1` (some centres undefined) was tested. Which INHIBITION did it give?
Answer: Its INHIBITION is 17.1%.

Question: Which INHIBITION does the source give for `CCc1nc2c(c(C)c(C)n2Cc2cccnc2)c(N)c1C` here?
Answer: The INHIBITION was 29.1%.

Question: For `CC(C)CCC(C)NC(=O)CN1C=Nc2ccccc2S1(=O)=O` (centres undefined), which INHIBITION is on record?
Answer: The INHIBITION was 12.7%.

Question: For `CN(C)CCN(Cc1ccccn1)Cc1ccnn1C1CCCCO1` (centres undefined), which INHIBITION is on record?
Answer: The INHIBITION was 18.3%.

Question: For `O=C(COC1CCCC1)N1C[C@@H]2CN(Cc3ccoc3)CCO[C@@H]2C1`, which INHIBITION is on record?
Answer: The INHIBITION was 29.8%.

Question: With `CCS(=O)(=O)NCC(=O)N1CCC(c2cc3ccccc3[nH]2)CC1` as the compound, how does the INHIBITION read?
Answer: The INHIBITION was -17.8%.

Question: With `COc1cc(CNC(=O)CNc2cc(Cl)ccc2OC)ccn1` as the compound, how does the INHIBITION read?
Answer: The INHIBITION was 14.4%.
